Compound activity from PubChem BioAssay.
The sample as a whole holds a higher share of hits than the screen did.
Tgondii IFNg – T. gondii growth inhibition with IFN-gamma, primary screen, cell-based; 3.8% of 69,000 active; Toxoplasma gondii growth in IFN-gamma-treated host cells; active compounds read low; activity change, negative = inhibition, % (no concentration beside the values); in the data active means activity change below about -70%, passing the limit was not always enough;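 further: host cells are HeLa cells infected with Toxoplasma gondii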
Active calls of the source: *.

SMILES	Tgondii IFNg
CN1CCC2(C=C(C(=O)NC3CC3)c3ccccc32)CC1	-3
O=C(c1ccncc1)N1CCCC(c2nc(-c3cccnc3)no2)C1 (stereo not drawn)	-8
O=C(CC1CCCC1)N1CCC(c2nc(Cc3cccs3)no2)C1 (stereo not drawn)	-11
Cc1ccc(NC(=O)OC2CCCCC2)cc1NC(=O)OC1CCCC1	-105*
N[C@@H]1CC[C@@H](NC(=O)CCn2c(=O)[nH]c3ccccc32)C1	2
O=S(=O)(c1cccc(Cl)c1)N1CCc2nc(-c3ccccc3)sc2C1	1
COc1ccc([C@H]2C3CCCCC3[C@@H]2NCc2cnc(C)nc2)cc1 (stereo partly drawn)	35
CC(C)c1ccc(S(=O)(=O)N2CCC3(CC2)NCCN=C3NCc2ccc(Cl)cc2)cc1	-55
COc1ccc2c(c1)C(CCNC(=O)Cc1c(C)[nH]c3c(C)ccc(C)c13)C(=O)N2 (stereo not drawn)	-6
CC(C)CCN1Cc2ccccc2C2(CCN(C(=O)c3ccco3)CC2)C1	-39
O=C(NO)c1ccccc1O	-9
CCCCOc1ccc(C(=O)CCN(CC)CC)cc1	69
CCC(C)(C)NC(=O)CN1C(=O)CCc2cc(S(=O)(=O)N3CCC(C)CC3)ccc21	18
Cc1cc(CC(=O)N2CCC(c3n[nH]c(=O)n3Cc3ccccc3)CC2)on1	19
Cc1nc(C)n(CC(=O)N2CCCC[C@H]3CN(C(=O)c4cscn4)C[C@H]32)n1	49
CN1C[C@@H]2CC[C@H](CC1=O)N2C(=O)Cc1ccc(S(C)(=O)=O)cc1	1
Oc1cccc(Nc2ncnc3ccccc23)c1	-10
O=C(NCCCN1CCCCC1)c1csc(-c2ccc(N3CCCC3)nc2)n1	16
Cc1cc(=O)c2cc(Cl)ccc2s1	59
O=C(Cn1c(=O)c(S(=O)(=O)c2ccccc2)cc2ccccc21)NC1CCCCC1	7
Cc1ccc(NC(=O)C(=O)NCCc2csc(-c3ccc(F)cc3)n2)cc1F	-26
Cc1cccc(C2CCCN2S(=O)(=O)c2cn(C)cn2)n1 (stereo not drawn)	-1
COCC1(C(=O)NCCn2c(C)cc3ccccc32)CCC1	12
CN(C)S(=O)(=O)c1ccc2c(c1)cc(C(=O)NCc1ccccc1Cl)n2Cc1ccncc1	-95*
CN(c1cncc(C(=O)N2CCN(c3cccc(Cl)c3)CC2)c1)S(=O)(=O)c1ccccc1	-15
SMILES	Tgondii IFNg
O=C(c1ccco1)N1CCc2c([nH]c3ccccc23)C1c1ccc(Cl)cc1 (stereo not drawn)	-88*
Cc1ccc(-c2nnc(SCC(=O)Nc3ccccc3)o2)cc1	160
CC(NC(=O)C(=O)NCCc1csc(-c2ccc(F)cc2)n1)c1ccccc1 (stereo not drawn)	69
CO[C@H]1C(=O)[C@@]2(C)[C@H]([C@@H](OC(=O)c3ccccc3)[C@@]3(O)C[C@H](OC(=O)[C@H](O)[C@@H](NC(=O)OC(C)(C)C)c4ccccc4)C(C)=C1C3(C)C)[C@]1(OC(C)=O)CO[C@@H]1C[C@H]2OC	-79*
Cc1ccc(NC(=O)NC(=O)c2c(C)noc2-c2snnc2C)cc1	-107*
OC(CCN1CCCC1)(c1ccccc1)C1CCCCC1 (stereo not drawn)	-42
Cc1ccc(C(=O)NCCSCc2ccccc2Cl)cc1	-21
CCN1C(=O)[C@@H]2CN(CCOC)C[C@@H]2C12CCN(C(=O)c1ccncn1)CC2	7
Cn1cc(CN2CCC3(CC(=O)N(c4cccc(C#N)c4)C3)C2)cn1 (stereo not drawn)	137
OC1(C(F)(F)F)CC(/C=C/c2ccc3c(c2)OCO3)=NN1 (stereo not drawn)	-86*
COc1ccc(Cl)cc1C(=O)Nc1ccc(-c2nc(Cn3cccn3)c(C)o2)cc1	79
CC(C)NC(=O)CN1C(=O)CCc2cc(S(=O)(=O)N3CCCCC3C)ccc21 (stereo not drawn)	36
O=C(COc1ccccc1O)N1CCOC(CC2CCCCC2)C1 (stereo not drawn)	-3
CCOC(=O)COc1ccc(Cl)cc1C(=O)OC	-38
Cc1oc(C2CCN(C(=O)Nc3ccc(Cl)cc3)CC2)nc1C(=O)N1CCCC1	-21
CCc1cc(C(F)(F)F)c2c(C3CCN(C(=O)c4cc(C(C)C)[nH]n4)CC3)noc2n1	-76*
CSc1nc(-c2cccs2)cc(C(F)(F)F)c1C#N	89
Cc1ccc(S(=O)(=O)NCCc2csc(-c3ccc(F)cc3)n2)cc1	-38
COc1cccc(-n2cc(CN(C)CC3CCOC3)cn2)c1 (stereo not drawn)	9
CC(C)c1ccc(C(=O)Nc2ccccc2)cc1	-9
COC(=O)c1c(NCCN2CCC(C)CC2)c2cccc(Cl)c2[nH]c1=O	19
COCCn1c(C)c(C)c2cc(NC(=O)C3(c4ccccc4F)CCOCC3)ccc21	-3
CCOc1cc(C(=O)Nc2ccc(Cl)c(-c3nc4ccccc4[nH]3)c2)cc(OCC)c1OCC	-76*
COCC1CN(S(=O)(=O)Cc2ccc(C)cc2)Cc2c1cnn2C (stereo not drawn)	4
c1csc(-c2cncc(-c3nnc(-c4cccc5ccccc45)o3)c2)c1	-102*
CO[C@@H]1CN(C)C(=O)c2ccc(NC(=O)c3cccnc3)cc2OC[C@@H](C)N(CC2CCCCC2)C[C@H]1C	144
